Source: PubChem BioAssay AID1159580 (chemical genetic matrix, 2015)
Several values for one entry are separate records, joined by “and”; a condition that tells them apart may be missing. Equal values may be shown once. Screen size: about 5,500 compounds; about 2,000 (36%) were called active. Roughly 18% stayed inconclusive and do not appear here. No stated cut-off is given here; in the data, active means normalized growth mostly below about 0.91 (no sharp cut-off); inconclusive means no clear call, values can overlap the other calls; inactive means mostly above about 0.92. The list shows a part of the results.

Test: chemical genetic growth profiling, strain panel (AID 1159580);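 further: tested at 20 µM; growth read once vehicle control cultures reached saturation at 30 °C; 1 = growth at the plate median or of vehicle wells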
Conditions: S. cerevisiae deletion strains, growth OD

Measured: normalized growth

CN1CCN(C2=Nc3ccccc3Oc3ccc(Cl)cc32)CC1
inactive: locus YAL013W, strain DEP1, stronger effect = lower value 0.995 and 0.98 | locus YAL021C, strain ccr4, stronger effect = lower value 0.981 | locus YAL026C, strain drs2, stronger effect = lower value 0.984 | locus YAL030W, strain snc1, stronger effect = lower value 1 | locus YAL040C, strain CLN3, stronger effect = lower value 0.979 | locus YBL061C, strain skt5, stronger effect = lower value 0.982 | locus YBR009C, strain hhf1, stronger effect = lower value 1.01 | locus YBR021W, strain FUR4, stronger effect = lower value 1.01 | locus YBR023C, strain chs3, stronger effect = lower value 1 | locus YBR171W, strain sec66, stronger effect = lower value 0.964 | locus YBR229C, strain ROT2, stronger effect = lower value 0.953 | locus YBR231C, strain swc5, stronger effect = lower value 0.988 | locus YBR279W, strain paf1, stronger effect = lower value 0.987 | locus YCL011C, strain gbp2, stronger effect = lower value 0.978 | locus YCL016C, strain dcc1, stronger effect = lower value 1 | locus YCL029C, strain bik1, stronger effect = lower value 0.994 | locus YCL061C, strain MRC1 (second series), stronger effect = lower value 0.992 | locus YCL061C, strain MRC1, stronger effect = lower value 0.989 | locus YCL069W, strain vba3, stronger effect = lower value 0.999 | locus YCR088W, strain abp1, stronger effect = lower value 0.993 | locus YDL005C, strain med2, stronger effect = lower value 0.972 | locus YDL035C, strain GPR1, stronger effect = lower value 0.988 | locus YDL040C, strain nat1, stronger effect = lower value 0.97 | locus YDL074C, strain BRE1, stronger effect = lower value 0.997 | locus YDL101C, strain DUN1, stronger effect = lower value 0.989 | locus YDL134C, strain PPH21, stronger effect = lower value 0.979 | locus YDL185W, strain tfp1, stronger effect = lower value 0.992 | locus YDL192W, strain arf1, stronger effect = lower value 0.991 | locus YDR001C, strain nth1, stronger effect = lower value 0.967 | locus YDR069C, strain doa4, stronger effect = lower value 0.969 | locus YDR101C, strain arx1, stronger effect = lower value 0.994 | locus YDR137W, strain rgp1, stronger effect = lower value 1.01 | locus YDR150W, strain NUM1, stronger effect = lower value 0.991 and 1.02 | locus YDR159W, strain sac3, stronger effect = lower value 0.972 | locus YDR162C, strain NBP2, stronger effect = lower value 1.01 | locus YDR195W, strain ref2 0.948 | locus YDR297W, strain sur2, stronger effect = lower value 0.99 | locus YDR318W, strain mcm21, stronger effect = lower value 0.977 | locus YDR334W, strain swr1, stronger effect = lower value 0.947 | locus YDR335W, strain msn5, stronger effect = lower value 0.982 | locus YDR363W, strain ESC2, stronger effect = lower value 0.928 | locus YDR388W, stronger effect = lower value 0.994 | locus YDR392W, strain spt3, stronger effect = lower value 1.05 | locus YDR502C, strain sam2, stronger effect = lower value 0.986 | locus YEL003W, strain gim4, stronger effect = lower value 0.976 | locus YEL037C, strain rad23, stronger effect = lower value 0.998 | locus YEL061C, strain CIN8 (second series), stronger effect = lower value 0.97 | locus YEL061C, strain CIN8, stronger effect = lower value 0.997 | locus YER002W, strain NOP16, stronger effect = lower value 0.974 | locus YER015W, strain faa2, stronger effect = lower value 0.996 | locus YER016W, strain bim1, stronger effect = lower value 1 | locus YER110C, stronger effect = lower value 0.985 | locus YER111C, strain swi4, stronger effect = lower value 0.998 | locus YER155C, strain BEM2 (second series), stronger effect = lower value 0.985 | locus YER155C, strain BEM2, stronger effect = lower value 0.996 | locus YER167W, strain BCK2, stronger effect = lower value 0.988 | locus YFR010W, strain ubp6, stronger effect = lower value 1.01 | locus YGL078C, strain dbp3, stronger effect = lower value 1 | locus YGL086W, strain mad1, stronger effect = lower value 0.974 | locus YGL167C, strain pmr1, stronger effect = lower value 0.984 | locus YGL173C, strain kem1, stronger effect = lower value 1.01 | locus YGL227W, strain vid30, stronger effect = lower value 0.956 | locus YGL240W, strain doc1, stronger effect = lower value 1.02 | locus YGL248W, strain PDE1, stronger effect = lower value 0.963 | locus YGL253W, strain hxk2, stronger effect = lower value 0.982 | locus YGR078C, strain PAC10, stronger effect = lower value 1.02 and 0.994 | locus YGR135W, strain pre9, stronger effect = lower value 0.981 | locus YGR229C, strain SMI1, stronger effect = lower value 0.983 | locus YGR252W, strain gcn5, stronger effect = lower value 0.956 | locus YHR013C, strain ard1, stronger effect = lower value 0.974 | locus YHR027C, strain rpn1, stronger effect = lower value 0.966 | locus YHR030C, strain SLT2, stronger effect = lower value 0.987 and 1.04 | locus YHR079C, strain IRE1 (second series), stronger effect = lower value 0.99 | locus YHR079C, strain IRE1, stronger effect = lower value 1.06 | locus YHR094C, strain hxt1, stronger effect = lower value 0.991 | locus YHR129C, strain ARP1, stronger effect = lower value 0.991 | locus YHR142W, strain chs7, stronger effect = lower value 0.956 | locus YHR200W, strain rpn10, stronger effect = lower value 0.987 | locus YIL066C, strain RNR3, stronger effect = lower value 0.971 | locus YIL073C, strain SPO22, stronger effect = lower value 0.989 | locus YIL125W, strain kgd1, stronger effect = lower value 0.992 | locus YIR030C, strain dcg1, stronger effect = lower value 0.991 | locus YJL092W, strain hpr5, stronger effect = lower value 0.978 | locus YJL095W, strain BCK1 (second series), stronger effect = lower value 0.964 | locus YJL095W, strain BCK1, stronger effect = lower value 0.981 and 1.03 | locus YJL115W, strain asf1, stronger effect = lower value 0.926 | locus YJL129C, strain trk1, stronger effect = lower value 0.971 | locus YJL134W, strain LCB3, stronger effect = lower value 0.992 | locus YJL154C, strain vps35, stronger effect = lower value 0.97 | locus YJL164C, strain tpk1, stronger effect = lower value 0.998 | locus YJL166W, strain qcr8, stronger effect = lower value 0.975 | locus YJL168C, strain set2, stronger effect = lower value 0.991 | locus YJL187C, strain SWE1 (second series), stronger effect = lower value 0.983 | locus YJL187C, strain SWE1, stronger effect = lower value 0.99 | locus YJR043C, strain POL32, stronger effect = lower value 1.01 | locus YJR066W, strain TOR1, stronger effect = lower value 0.931
